Assay outcomes (PubChem BioAssay)
Hits are enriched below; roughly 6.8% of the tested compounds scored in any of these assays.
MCF10A rereplic: inducers of DNA re-replication in MCF 10A breast cells. Potency, µM (doses to about 46.1 µM), hits mostly activators. actives 2.9% (n = 350,000). MCF 10A DNA re-replication, Hoechst nuclear intensity, 48 h; note: nearly all actives have a fitted effect of over 50% in size
KB-3-1 tox: kills parental KB-3-1 adenocarcinoma cells. KB-3-1 viability, CellTiter-Glo ATP luminescence, 72 h. Potency, µM (series often up to 46.1 µM), usual class: cytotoxic. actives 1.4% (n = 400,000); note: nearly all actives have a fitted effect of over 60% in size
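Screening of KB-3-1 cells (DMEM, 10% FBS, phenol-red free) ran from lowest to highest compound concentration; after 72 h at 37 °C viability was read luminescently and curves fitted.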
PINK1 modulator: changes PINK1 expression | PINK1 immunofluorescence, high-content cytometry, 24 h | Potency, µM (series often up to 76.6 µM), hits mostly activators | actives 0.2% (n = 410,000) | AID 624263; active = well fitted activation curve with a large enough effect; inconclusive = small, poorly fitted or top-dose-only effect; cell line not stated here; note: nearly all actives have a fitted effect of over 65% in size
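PINK1 protein level read as immunofluorescence by microplate cytometer in a fixed, stained stable cell line after 24 h exposure to five compound concentrations, with CCCP as control.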
SW480 rerep: DNA re-replication induction in SW480 cells; SW480 DNA re-replication, Hoechst DNA content imaging, 48 h; Potency, µM (top dose mostly 46.1 µM), actives largely listed as activators; actives 1.8% (n = 340,000); AID 624297; note: nearly all actives have a fitted effect of over 55% in size
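SW480 cells exposed to compounds for 48 hr at 37 C, 5% CO2, then Hoechst-stained 40 min. Nuclear DNA content imaged by fluorescence scanning (405 nm excitation, 500-530 nm emission); re-replication scored as increased high-intensity nuclei.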
KB-V1 MDR tox: KB-V1 MDR subline cytotoxicity. KB-V1 MDR cells viability, CellTiter-Glo, 72 h. Potency, µM (highest dose often 46.1 µM), usual class: cytotoxic. actives 3.4% (n = 400,000); note: nearly all actives have a fitted effect of over 60% in size
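KB-V1, DMEM (no phenol red) + 10% FBS; cpd pin-transferred, titration series; 72 h, 37 degrees C; CellTiter-Glo, luminescence. Data normalized, curve-fit.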
TSG101-PTAP inh: blocks PTAP/TSG101 interaction to inhibit HIV-1 budding; Q99816; Fluorescence polarization, FITC-PTAP peptide / Tsg101 binding; Potency, µM (titrated, usually from 115 µM), hits mostly inhibitors; 340,000 tested, under 10 active; active = well fitted inhibition curve with a large enough effect in the main read-out, with a control signal flat, not every such curve was filed as active; inconclusive = small, poorly fitted or top-dose-only effect, or effect the other way, or a change in a side signal; inactive = no such curve, though single readings can be large or run the other way
Target sequence (Q99816 whole entry, looked up): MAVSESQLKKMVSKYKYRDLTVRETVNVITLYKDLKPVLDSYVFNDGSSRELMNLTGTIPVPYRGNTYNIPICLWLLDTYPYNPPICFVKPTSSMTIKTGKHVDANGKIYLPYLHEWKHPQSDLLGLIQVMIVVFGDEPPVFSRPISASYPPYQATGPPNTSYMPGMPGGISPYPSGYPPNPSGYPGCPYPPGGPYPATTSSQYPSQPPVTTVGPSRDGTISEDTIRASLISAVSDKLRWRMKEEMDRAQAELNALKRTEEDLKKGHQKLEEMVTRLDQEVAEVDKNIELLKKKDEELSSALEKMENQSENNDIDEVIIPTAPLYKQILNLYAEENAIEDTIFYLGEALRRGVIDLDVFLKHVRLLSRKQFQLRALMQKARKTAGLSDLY
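Compounds were pin-transferred onto Tsg101 binding domain (10 uM final) in HEPES pH 7.5 buffer, then FITC-PTAP peptide was added at 50 nM final. After 20 min at RT, polarization reported peptide displacement across a qHTS concentration series.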
Each line names hits and unclear results; the compound was inactive in the other large screens. Unless noted, calls come from the whole dose curve; as a rule, active = well fitted curve in the direction sought with a large enough effect; inconclusive = small, poorly fitted or top-dose-only effect, or another doubt; inactive = no such curve, though single readings can be large; an effect the other way counts as inactive or inconclusive.

Cc1cc2cc(CN(CC3CCCO3)C(=S)Nc3ccccc3)c(=O)[nH]c2cc1C (stereo not drawn)	MCF10A rereplic 10µM, KB-3-1 tox 7.3µM, SW480 rerep inconclusive
Clc1ccc(CCNC(c2ccc(Cl)cc2)c2nnc(-c3ccccc3)o2)cc1 (stereo not drawn)	none (no result: MCF10A rereplic, SW480 rerep, TSG101-PTAP inh)
C#CCOc1ccc2c(C)cc(=O)oc2c1	none
NNC(=O)c1sc2nc(N3CCOCC3)c3c(c2c1N)CCCC3	MCF10A rereplic 21µM, SW480 rerep 16µM
COC(=O)[C@@]12C[C@@H](CC(=O)NCCc3ccccc3OC)C(=O)N(Cc3ccccc3)C1=CCC(C)(C)C2	KB-V1 MDR tox 12µM (no result: MCF10A rereplic, PINK1 modulator, SW480 rerep, TSG101-PTAP inh)
Cc1cnc(C(=O)Nc2ccc(OC(F)(F)F)cc2)cn1	KB-3-1 tox 15µM, KB-V1 MDR tox inconclusive
CC(C)C(=O)c1cc2c(cc1NC(=O)c1ccccc1F)OCCO2	none (no result: MCF10A rereplic, SW480 rerep, TSG101-PTAP inh)
Cc1ccc(NC(=O)c2cccs2)cc1S(=O)(=O)Nc1cccc(Cl)c1	MCF10A rereplic inconclusive
O=C(Nc1nccs1)c1cc(-c2ccncc2)nc2ccccc12	KB-V1 MDR tox inconclusive
CCc1nnc(SCC(=O)N(C)c2ccccc2)c2cc3sccc3n12	none (no result: MCF10A rereplic, KB-3-1 tox, SW480 rerep, KB-V1 MDR tox, TSG101-PTAP inh)
COc1ccc(C2=Nn3c([n+](C)c4ccccc43)SC2)cc1	MCF10A rereplic inconclusive, KB-3-1 tox 2.6µM
Cc1ccc(C)c(NS(=O)(=O)c2ccc(-c3cnc(C4CC4)o3)cc2)c1	MCF10A rereplic inconclusive, KB-3-1 tox inconclusive, SW480 rerep inconclusive, KB-V1 MDR tox 0.326µM
Cc1cc(C(=O)N2CCN(c3ccccc3)CC2)c(C)o1	KB-V1 MDR tox inconclusive
Cc1cc(C(=O)N2CCN(c3cccc(Cl)c3)CC2)c(C)o1	MCF10A rereplic inconclusive, KB-3-1 tox 23µM, SW480 rerep inconclusive
COc1ccc(/C=N/NC(=O)c2nc(-c3ccccc3)cc(-c3ccccc3)n2)cc1O	KB-3-1 tox inconclusive, KB-V1 MDR tox 16.4µM
COc1ccc2cc(CN(CC3CCCO3)C(=O)Nc3ccccc3OC)c(=O)[nH]c2c1 (stereo not drawn)	MCF10A rereplic 18µM, KB-3-1 tox 5.2µM, SW480 rerep 15µM, KB-V1 MDR tox 12µM
O=C(O)c1ccc(N/N=C/C(Br)=C/c2ccccc2)cc1	MCF10A rereplic inconclusive, SW480 rerep inconclusive
Cc1cccc2cc(C(c3nnnn3Cc3ccccc3)N3CCCc4ccccc43)c(=O)[nH]c12 (stereo not drawn)	MCF10A rereplic 5.17µM, PINK1 modulator inconclusive, SW480 rerep 4.61µM (no result: TSG101-PTAP inh)
Nc1ncnc2c1ncn2C1C=C(CO)C(O)C1O (stereo not drawn)	MCF10A rereplic inconclusive, KB-3-1 tox 8.2µM, SW480 rerep inconclusive, KB-V1 MDR tox inconclusive
COc1ccc2c(c1)C(C)=CC(C)(C)N2S(=O)(=O)c1ccc(C)cc1	MCF10A rereplic inconclusive, KB-3-1 tox 2.06µM, SW480 rerep 13µM, KB-V1 MDR tox 2.59µM
O=C(NCC1CCCO1)c1nc2c(nnn2Cc2ccc(F)cc2)c(=O)[nH]1 (stereo not drawn)	none
O=C(CCn1c(=O)c2cccn2c2cccnc21)NCc1ccc(F)cc1	none (no result: MCF10A rereplic, KB-3-1 tox, SW480 rerep, KB-V1 MDR tox, TSG101-PTAP inh)
CCCN(CCC)CCNC(=O)c1cc2c(-c3ccc(Cl)cc3)nn(C)c2s1	MCF10A rereplic inconclusive, KB-3-1 tox 16µM, SW480 rerep inconclusive
Cc1cc(C)c2oc(-c3ccc(C)c(NC(=O)/C=C/c4ccco4)c3)nc2c1	none (no result: MCF10A rereplic, SW480 rerep, TSG101-PTAP inh)
COc1cccc(C(=O)Nc2cccc3ccccc23)c1	none
O=C(N/N=C/C(Br)=C/c1ccccc1)c1ccncc1	MCF10A rereplic inconclusive, SW480 rerep inconclusive
CCOc1ccccc1CNC(=O)c1ccc(CS(=O)Cc2cccc(Cl)c2)o1 (stereo not drawn)	none (no result: MCF10A rereplic, KB-3-1 tox, SW480 rerep, KB-V1 MDR tox, TSG101-PTAP inh)
CC(=O)c1ccc2c(c1)CC1(C2)Cc2cc3c(cc2C1)C(=O)CC3 (stereo not drawn)	MCF10A rereplic 4.11µM, KB-3-1 tox 3.66µM, SW480 rerep 7.31µM, KB-V1 MDR tox 2.59µM
CCOc1ccc(C(=O)CCN2CCCCCC2)cc1	MCF10A rereplic 3.3µM, KB-3-1 tox inconclusive, SW480 rerep inconclusive
O=C(Cn1cc(S(=O)(=O)Cc2ccccc2F)c2ccccc21)NCc1ccccc1Cl	none (no result: MCF10A rereplic, SW480 rerep, TSG101-PTAP inh)
CN(C)c1ncc(S(=O)(=O)c2ccccc2)c(-c2ccc(Cl)cc2Cl)n1	MCF10A rereplic inconclusive, KB-V1 MDR tox 14.6µM
